High-throughput results from PubChem.
Compounds with a hit are over-represented: about 1.8% of the library has one in this group of screens.
Beta apoptosis: inhibitors of cytokine-induced beta cell apoptosis, primary screen, luminescence | INS-1E cytokine-induced death, ATP luminescence, 48 h; percent of positive-control rescue, neutral wells zero | protection from apoptosis, % (test concentration not listed) | hit rate 0.8% among 300,000;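 active = Every replicate reaches about 75%, or at least half do and their mean reaches it too, limit read from the data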;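 note: higher means more ATP so stronger rescue from cytokine killing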
697 NFkB inh: inhibitors of PMA/ionomycin-induced NF-kB reporter, 697 cells, primary screen, B-cell NF-kB inhibitor project, cell-based, luminescence, uHTS; hit rate 0.33% among 330,000; inhibition, % at 4 µM; 697 B-cell NF-kB luciferase reporter, 16 h; in the data active = inhibition above about 35%
Jurkat NFkB inh: inhibitors of induced NF-kB luciferase reporter, primary screen, TCR NF-kB activation inhibitor project, cell-based, luminescence, uHTS. Jurkat, PMA/ionomycin-induced NF-kB luciferase reporter. inhibition, % at 4 µM. hit rate 0.53% among 330,000. AID 435003, 2010; in the data active = inhibition above about 50%
Gli-Sufu block: Gli-Sufu pathway antagonists, primary screen, luciferase luminescence, Sufu-KO-LIGHT cells, uHTS | hit rate 0.74% among 340,000 | Sufu-KO-LIGHT fibroblasts, Gli luciferase reporter luminescence | inhibition, % at 5 µM;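 active = inhibition above about 55%, limit read from the data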
Jurkat NFkB conf: PMA/ionomycin-induced NF-kB reporter inhibitors, Jurkat retest, confirmation, T-cell NF-kB inhibitor project, cell-based, luminescence, single concentration | shares compounds with Jurkat NFkB inh | Jurkat NF-kB luciferase, 16 h | inhibition, % at 4 µM | hit rate 27% among 2,700 | AID 435020, 2010;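 active = inhibition reaching about 45% at 4 µM in either replicate, limit read from the data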
Numbers stand for hits.

`O=C(N/N=C/c1cccc(O)c1)c1ccc(COc2ccc3c(c2)CCC3)o1` gave Beta apoptosis inactive, 697 NFkB inh inactive, Jurkat NFkB inh inactive and Gli-Sufu block inactive.
`CCCC/C(O)=C1\C(=O)CC(C)(C)CC1=Nc1ccccc1OC` gave Beta apoptosis inactive, 697 NFkB inh inactive, Jurkat NFkB inh inactive and Gli-Sufu block inactive.
For COc1ccc(-c2nnc(SCC(=O)NC3CC3)o2)c(OC)c1 the results were 697 NFkB inh inactive, Jurkat NFkB inh inactive and Gli-Sufu block inactive.
CCN1CCN(C(=O)CSc2cc(=O)n(C)c3ccccc23)CC1 was read as Beta apoptosis inactive, 697 NFkB inh inactive, Jurkat NFkB inh inactive and Gli-Sufu block inactive.
For COc1ccc(NC(=O)CSc2nc(SC)ns2)cc1 the results were Beta apoptosis inactive, 697 NFkB inh inactive, Jurkat NFkB inh inactive, Gli-Sufu block inactive and Jurkat NFkB conf inactive.
`O=C(CSc1nc(-c2ccco2)cc(C(F)(F)F)n1)Nc1ccc2c(c1)CCC2` gave Beta apoptosis inactive, 697 NFkB inh inactive, Jurkat NFkB inh 61.0, Gli-Sufu block inactive and Jurkat NFkB conf inactive.
Screening Cc1ccc(NC(C)c2cc(Cl)ccc2O)cc1 (configuration not stated) returned Beta apoptosis inactive, 697 NFkB inh inactive, Jurkat NFkB inh inactive and Gli-Sufu block inactive.
`CCOC(=O)c1ccccc1NC(=O)Cn1c(-c2nonc2N)nc2ccccc21` gave Beta apoptosis inactive, 697 NFkB inh inactive, Jurkat NFkB inh 82, Gli-Sufu block inactive and Jurkat NFkB conf 61.
CCc1ccc(N(CC(=O)NC2CCCCC2)C(=O)CNC(=O)c2ccco2)cc1 was read as Beta apoptosis inactive, 697 NFkB inh inactive, Jurkat NFkB inh inactive and Gli-Sufu block inactive.
Screening C=CS(=O)(=O)c1ccc(Oc2ccc(S(=O)(=O)C=C)cc2)cc1 returned Beta apoptosis 106.3, 697 NFkB inh inactive, Jurkat NFkB inh 77.7, Gli-Sufu block inactive and Jurkat NFkB conf 90.5.
O=C(Nc1ccc(Br)cn1)c1cccc2c1-c1ccccc1C2=O was read as 697 NFkB inh inactive, Jurkat NFkB inh 61.3, Gli-Sufu block inactive and Jurkat NFkB conf inactive.
Screening COc1ccc(COC(=O)N/N=C(\C)CC(=O)NCc2ccc(Cl)cc2)cc1 returned Beta apoptosis inactive, 697 NFkB inh inactive, Jurkat NFkB inh inactive and Gli-Sufu block inactive.
`Cc1ccc(NC(=O)c2scc3c2CCCC3)cc1` gave Beta apoptosis inactive, 697 NFkB inh inactive, Jurkat NFkB inh inactive, Gli-Sufu block inactive and Jurkat NFkB conf inactive.
O=C1CC(c2ccccc2)CC(O)=C1C=NCc1ccccc1 (configuration not stated) was read as Beta apoptosis inactive, 697 NFkB inh inactive, Jurkat NFkB inh inactive and Gli-Sufu block inactive.
Screening O=C(c1ccc(F)cc1F)C1CCN(c2ccc([N+](=O)[O-])cn2)CC1 returned Beta apoptosis inactive, 697 NFkB inh inactive, Jurkat NFkB inh 86, Gli-Sufu block inactive and Jurkat NFkB conf inactive.
`COC(=O)CSc1nc(N)c(C#N)c(-c2ccco2)c1C#N` gave Beta apoptosis inactive, 697 NFkB inh inactive, Jurkat NFkB inh inactive and Gli-Sufu block inactive.
Screening COC(=O)c1cnn(-c2nc(OC)cc(OC)n2)c1C returned Beta apoptosis inactive, 697 NFkB inh inactive, Jurkat NFkB inh inactive and Gli-Sufu block inactive.
For Cc1nsc(Nc2ccccc2)c1C#N the results were Beta apoptosis inactive, 697 NFkB inh inactive, Jurkat NFkB inh inactive and Gli-Sufu block inactive.
CC(=O)c1c(C)[nH]c(C(=O)N2CCN(c3ccc(F)cc3)CC2)c1C was read as Beta apoptosis inactive, 697 NFkB inh inactive, Jurkat NFkB inh inactive and Gli-Sufu block inactive.
CC(=O)N(c1ccccc1Cl)S(=O)(=O)c1ccc(Cl)cc1 was read as Beta apoptosis inactive, 697 NFkB inh inactive, Jurkat NFkB inh inactive and Gli-Sufu block inactive.
Screening COC(=O)c1ccccc1OCC(=O)N1CCN(c2ccc(F)cc2)CC1 returned Beta apoptosis inactive, 697 NFkB inh inactive, Jurkat NFkB inh inactive and Gli-Sufu block inactive.
COc1ccc2c(c1)C(=O)N1[C@H]3c4cc(Br)ccc4OC[C@@H]3[C@H](c3ccccc3)[C@]1(C)C(=O)N2 was read as Beta apoptosis inactive, 697 NFkB inh inactive, Jurkat NFkB inh 52, Gli-Sufu block inactive and Jurkat NFkB conf 53.
CC(C)N(Cc1ccccc1)C(=O)C1CCN(c2ncnc3c2nc2n3CCCCC2)CC1 was read as Beta apoptosis inactive, 697 NFkB inh inactive, Jurkat NFkB inh inactive and Gli-Sufu block inactive.
Screening Cc1cccc(N=Nc2c(O)[nH]c3ccc(Br)cc23)c1 returned Beta apoptosis inactive, 697 NFkB inh inactive, Jurkat NFkB inh inactive and Gli-Sufu block inactive.
For CCOC(=O)c1ccc(-c2c(-c3cc(OC)c(OC)c(OC)c3)noc2C)cc1F the results were Beta apoptosis inactive, 697 NFkB inh inactive, Jurkat NFkB inh 57, Gli-Sufu block inactive and Jurkat NFkB conf inactive.
`CCn1c(NCc2ccco2)nc2c1c(=O)n(C)c(=O)n2C` gave Beta apoptosis inactive, 697 NFkB inh inactive, Jurkat NFkB inh inactive and Gli-Sufu block inactive.
CCN(CC(=O)Nc1c(F)cccc1F)C(=O)CN1C(=O)C2CCCCC2C1=O (configuration not stated) was read as Beta apoptosis inactive, 697 NFkB inh inactive, Jurkat NFkB inh inactive and Gli-Sufu block inactive.
For COc1ccc(CNC(=O)C(C)n2ccc3cc(S(=O)(=O)N4CCCCCC4)ccc32)cc1 (configuration not stated) the results were 697 NFkB inh inactive, Jurkat NFkB inh inactive and Gli-Sufu block inactive.
`CC(C)(C)OC(=O)NCc1ccc(NC(=O)c2nc[nH]c2C(=O)NCCNC(=O)c2[nH]cnc2C(=O)Nc2ccc(CNC(=O)OC(C)(C)C)cc2)cc1` gave Beta apoptosis 81, 697 NFkB inh inactive, Jurkat NFkB inh 62, Gli-Sufu block inactive and Jurkat NFkB conf inactive.
`CC1CCCCC1NC(=O)Cn1nc(-c2ccccc2)ccc1=O` (configuration not stated) gave Beta apoptosis inactive, 697 NFkB inh inactive, Jurkat NFkB inh inactive and Gli-Sufu block inactive.
For CCCN1CCC(=O)N(CCSc2ccc(OC)cc2)CC1 the results were Beta apoptosis inactive, 697 NFkB inh inactive, Jurkat NFkB inh 54, Gli-Sufu block inactive and Jurkat NFkB conf inactive.
For O=C(NCc1ccccc1)C1=C[C@@H](C2CC2)C[C@@H](OCc2ccc(CO)cc2)O1 the results were Beta apoptosis inactive, 697 NFkB inh inactive, Jurkat NFkB inh inactive and Gli-Sufu block inactive.
`COC(=O)c1c(C)oc2ccc(N(C(=O)c3ccncc3)S(=O)(=O)c3ccc(C)cc3)cc12` gave Beta apoptosis inactive, 697 NFkB inh inactive, Jurkat NFkB inh inactive and Gli-Sufu block inactive.
For Cc1nn(-c2ccccc2)c(C)c1/C=N/NC(=O)c1cc(-c2ccc(Br)s2)[nH]n1 the results were Beta apoptosis inactive, 697 NFkB inh inactive, Jurkat NFkB inh 62, Gli-Sufu block inactive and Jurkat NFkB conf inactive.
`O=C(NCCOc1ccccc1)c1cc([N+](=O)[O-])ccc1N1CCOCC1` gave Beta apoptosis inactive, 697 NFkB inh inactive, Jurkat NFkB inh 60 and Jurkat NFkB conf 57.
Screening CCCCCCSc1cccc(-c2nc3ccc(C)cn3c2NCc2ccccc2)c1 returned Beta apoptosis inactive, 697 NFkB inh inactive, Jurkat NFkB inh inactive and Gli-Sufu block inactive.
